{
  "source": "paper PMC4336329",
  "about": "(PLoS ONE, 2015)",
  "note": "The campaign covered roughly 310,000 compounds. About 14,000 (4.5%) showed an effect of 50% or more. The effect is printed as a negative number. This excerpt belongs to a sample that is enriched for strong results.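 Further: peak tail current of the secondary pulse compared with the same well before compound.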",
  "data": [
    {"target": "human ether-à-go-go-related gene (hERG) potassium channel (human, UniProt Q12809)", "sequence (Q12809 whole entry, looked up)": "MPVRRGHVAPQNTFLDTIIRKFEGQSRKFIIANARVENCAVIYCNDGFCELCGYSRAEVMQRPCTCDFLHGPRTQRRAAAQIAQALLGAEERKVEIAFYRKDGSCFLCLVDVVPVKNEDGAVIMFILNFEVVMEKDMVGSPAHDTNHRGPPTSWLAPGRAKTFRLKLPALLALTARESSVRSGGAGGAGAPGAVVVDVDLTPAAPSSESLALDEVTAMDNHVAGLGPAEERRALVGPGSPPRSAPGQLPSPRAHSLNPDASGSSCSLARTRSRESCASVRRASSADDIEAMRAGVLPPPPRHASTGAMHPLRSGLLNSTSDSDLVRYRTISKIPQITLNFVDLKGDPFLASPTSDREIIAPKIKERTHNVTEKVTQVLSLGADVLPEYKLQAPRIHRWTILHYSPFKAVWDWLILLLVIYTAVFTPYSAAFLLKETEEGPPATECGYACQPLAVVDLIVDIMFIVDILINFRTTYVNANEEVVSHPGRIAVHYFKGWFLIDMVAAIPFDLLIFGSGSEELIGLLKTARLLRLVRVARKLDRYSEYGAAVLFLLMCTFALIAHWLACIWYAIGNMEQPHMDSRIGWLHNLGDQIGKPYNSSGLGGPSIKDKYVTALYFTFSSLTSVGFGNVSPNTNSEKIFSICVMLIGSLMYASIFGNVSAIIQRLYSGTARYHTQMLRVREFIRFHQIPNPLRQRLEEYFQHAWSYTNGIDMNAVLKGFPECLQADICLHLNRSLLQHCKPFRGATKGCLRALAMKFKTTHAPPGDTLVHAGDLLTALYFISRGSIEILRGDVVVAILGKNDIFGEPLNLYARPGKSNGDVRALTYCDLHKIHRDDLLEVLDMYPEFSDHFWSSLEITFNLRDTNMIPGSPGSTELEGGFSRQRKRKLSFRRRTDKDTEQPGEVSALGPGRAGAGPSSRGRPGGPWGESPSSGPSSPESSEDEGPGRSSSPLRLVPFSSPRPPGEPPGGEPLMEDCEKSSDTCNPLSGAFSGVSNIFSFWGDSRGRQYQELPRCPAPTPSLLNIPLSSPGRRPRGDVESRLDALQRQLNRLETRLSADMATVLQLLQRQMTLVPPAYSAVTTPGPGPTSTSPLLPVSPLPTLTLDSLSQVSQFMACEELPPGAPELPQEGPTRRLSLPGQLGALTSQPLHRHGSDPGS", "assay": "primary screen, population patch clamp on CHO cells stably expressing hERG; higher = less effect of the substance", "units": {"hERG current change (%, negative = inhibition) at 10uM": "%"}, "values": [
      {"smiles": "CCc1ccc(S(=O)(=O)NC2CC(C)(C)NC(C)(C)C2)cc1", "hERG current change (%, negative = inhibition) at 10uM": 5.09},
      {"smiles": "CS(=O)(=O)N1CCN(C(=O)c2cc3ccccc3oc2=O)CC1", "hERG current change (%, negative = inhibition) at 10uM": -0.0734},
      {"smiles": "CCN1CCN(Cc2cc(=O)oc3ccc(Cl)cc23)CC1", "hERG current change (%, negative = inhibition) at 10uM": -15},
      {"smiles": "CCC(=O)N1CCCC(C(=O)c2ccc(-c3ccccc3)cc2)C1", "note": "(centres unmarked)", "hERG current change (%, negative = inhibition) at 10uM": -19},
      {"smiles": "CCN1C(=O)/C(=C2/C=Cc3cc(C)ccc3N2CC)N(C)C1=S", "hERG current change (%, negative = inhibition) at 10uM": -54.8},
      {"smiles": "CCOC(=O)c1c(NC(=S)Nc2ccccc2)sc(C)c1C", "hERG current change (%, negative = inhibition) at 10uM": 4.49},
      {"smiles": "COc1ccc(NC(=O)Cn2c(=O)oc3cc(S(=O)(=O)N4CCCC4)ccc32)cc1", "hERG current change (%, negative = inhibition) at 10uM": 5.26},
      {"smiles": "COc1ccc(C(=O)NCC(=O)N/N=C/c2cccc(OC(=O)c3ccco3)c2)cc1OC", "hERG current change (%, negative = inhibition) at 10uM": 21.6},
      {"smiles": "COc1cccc(OC)c1C(=O)NC(C)CCc1ccccc1", "note": "(centres unmarked)", "hERG current change (%, negative = inhibition) at 10uM": -19.1},
      {"smiles": "CC1CCc2ccc(F)cc2N1S(=O)(=O)c1cccs1", "note": "(centres unmarked)", "hERG current change (%, negative = inhibition) at 10uM": 2.36},
      {"smiles": "N#Cc1c(C(F)(F)F)cc(-c2ccccc2)n(N)c1=O", "hERG current change (%, negative = inhibition) at 10uM": 13.9},
      {"smiles": "CC(C(=O)Nc1cccc(S(=O)(=O)N2CCOCC2)c1)N1CCN(C)CC1", "note": "(centres unmarked)", "hERG current change (%, negative = inhibition) at 10uM": -5.23},
      {"smiles": "COc1cc(CNCCSc2nnnn2C)cc(Br)c1OCc1ccc(F)cc1.Cl", "hERG current change (%, negative = inhibition) at 10uM": -43.9},
      {"smiles": "CCOC(=O)C1=C(C)NC(=O)NC1c1cc(Br)c(O)c(OC)c1", "note": "(centres unmarked)", "hERG current change (%, negative = inhibition) at 10uM": -2.71},
      {"smiles": "CCOC(=O)[C@@H]1[C@H]2COc3ccc(Br)cc3[C@@H]2N2C(=O)N(c3ccc(C)cc3)C(=O)[C@]12C", "hERG current change (%, negative = inhibition) at 10uM": 5.6},
      {"smiles": "c1nc(N2CCCC2)c2[nH]cnc2n1", "hERG current change (%, negative = inhibition) at 10uM": -3.15},
      {"smiles": "N#Cc1c(N)n(CCNC(=O)c2cccs2)c2nc3ccccc3nc12", "hERG current change (%, negative = inhibition) at 10uM": 10.4},
      {"smiles": "COC(=O)c1ccc(NC(=O)CSc2nc(N)c(NC(=O)c3ccc(Br)o3)c(=O)[nH]2)cc1", "hERG current change (%, negative = inhibition) at 10uM": 20.8},
      {"smiles": "Cc1ccccc1Nc1nc(N)nc(CN2CCN(C(=O)c3ccccc3)CC2)n1", "hERG current change (%, negative = inhibition) at 10uM": -37.9},
      {"smiles": "O=[N+]([O-])c1cc(-c2nc3nc4ccccc4nc3n2CCc2ccccc2)cc([N+](=O)[O-])c1", "hERG current change (%, negative = inhibition) at 10uM": 3.97},
      {"smiles": "Cc1ccc(NC(=S)N2CCN(S(=O)(=O)c3ccccc3)CC2)cc1C", "hERG current change (%, negative = inhibition) at 10uM": 11.6},
      {"smiles": "CCN1CCN(c2cc(C)c3cc(NC(=O)c4ccc(Br)o4)ccc3n2)CC1", "hERG current change (%, negative = inhibition) at 10uM": -56},
      {"smiles": "CC(=C1C(=O)c2ccccc2C1=O)N1CCN(CCN=CC2=C(O)CC(C)(C)CC2=O)CC1", "hERG current change (%, negative = inhibition) at 10uM": -42.3},
      {"smiles": "Cc1ccc(NC(=O)CSc2nnc(C(F)(F)F)n2C)cc1[N+](=O)[O-]", "hERG current change (%, negative = inhibition) at 10uM": -73.6},
      {"smiles": "Brc1ccc(-c2nnc3sc(CN4CCN(c5ccccc5)CC4)cn23)cc1", "hERG current change (%, negative = inhibition) at 10uM": -1.83},
      {"smiles": "Cc1ccc(Cn2cc(C(=O)NN)c(=O)c3ccc(F)cc32)cc1", "hERG current change (%, negative = inhibition) at 10uM": -51.6},
      {"smiles": "Cc1ccc(C2=C(CC(=O)O)C(=O)CC2)cc1", "hERG current change (%, negative = inhibition) at 10uM": 12.1},
      {"smiles": "Cc1cc(C(=O)OCC(=O)NCc2ccco2)c(C)n1-c1ccc(F)cc1", "hERG current change (%, negative = inhibition) at 10uM": -28.3},
      {"smiles": "CCn1c(=O)c(CCC(=O)N2CCN(c3ccccn3)CC2)c(C)c2c(C)nn(-c3ccccc3)c21", "hERG current change (%, negative = inhibition) at 10uM": -17.8},
      {"smiles": "CCOc1ccc(NC(=O)CSc2nc(=O)n(Cc3cccnc3)c3c2CCC3)cc1", "hERG current change (%, negative = inhibition) at 10uM": -8.74},
      {"smiles": "Cc1ccc(NC(=O)c2ccc(Cl)c(NC(=O)c3cccs3)c2)cc1", "hERG current change (%, negative = inhibition) at 10uM": -12.5},
      {"smiles": "CCCN(CCC)CC(C)(C)NS(=O)(=O)c1ccc(Cl)cc1", "hERG current change (%, negative = inhibition) at 10uM": -17.1},
      {"smiles": "Cc1ccc(S(=O)(=O)N2CCC(C(=O)NCc3ccccc3Cl)CC2)cc1", "hERG current change (%, negative = inhibition) at 10uM": -4.47},
      {"smiles": "Cc1ccc2nc(N(CCN(C)C)C(=O)C3=COCCO3)sc2c1.Cl", "hERG current change (%, negative = inhibition) at 10uM": -44.1},
      {"smiles": "COc1ccc(N2CCN(S(=O)(=O)CCNC(=O)c3ccco3)CC2)cc1", "hERG current change (%, negative = inhibition) at 10uM": -9.43},
      {"smiles": "Cc1oc(-c2ccccc2)nc1CS(=O)CC(=O)NC1CCCCCC1", "note": "(centres unmarked)", "hERG current change (%, negative = inhibition) at 10uM": -11.5},
      {"smiles": "CCn1c(=O)cc(SCC(=O)NCCCN2CCN(c3ccccc3F)CC2)c2ccccc21", "hERG current change (%, negative = inhibition) at 10uM": -62.2},
      {"smiles": "COc1ccc(-n2nc3c(N4CCC(C(=O)NC5CCCCC5)CC4)nnc(C)c3c2C)cc1", "hERG current change (%, negative = inhibition) at 10uM": -5.39},
      {"smiles": "CN1CCN(c2ccc(Cl)cc2NC(=O)c2ccc([N+](=O)[O-])cc2)CC1", "hERG current change (%, negative = inhibition) at 10uM": -10.6},
      {"smiles": "CCC(CC)C(=O)N1CCN(c2ccccc2)CC1", "hERG current change (%, negative = inhibition) at 10uM": -2.08},
      {"smiles": "Cc1cc(Cl)ccc1NC(=O)CN1C(=O)CSc2ccc(S(=O)(=O)N3CCOCC3)cc21", "hERG current change (%, negative = inhibition) at 10uM": -18.7},
      {"smiles": "COc1ccc(C(=O)NNC(=O)CN(C)S(=O)(=O)c2ccc(Cl)cc2)c(OC)c1OC", "hERG current change (%, negative = inhibition) at 10uM": -49.7},
      {"smiles": "CC(C(=O)N(C)Cc1ccccc1)N1CCN(C/C=C/c2ccccc2)CC1", "note": "(centres unmarked)", "hERG current change (%, negative = inhibition) at 10uM": -78.9},
      {"smiles": "Cc1nc(Cc2nnc(SCC(=O)N3CCN(c4ccc(F)cc4)CC3)o2)cs1", "hERG current change (%, negative = inhibition) at 10uM": -50.9}
    ]}
  ]
}
